Experimental data published in PubChem BioAssay (NCATS).
Records with an inconclusive call do not appear. Active and inactive are the calls of the source. Calls follow the shape of the dose curve; as a rule, active = well fitted inhibition curve with a large enough effect; inconclusive = small, poorly fitted or top-dose-only effect; inactive = no such curve, though single readings can be large or run the other way.

Assay: Primary qHTS for small molecule stabilizers of the endoplasmic reticulum resident proteome: Secreted ER Calcium Modulated Protein (SERCaMP) assay (AID 1508630)
Details: SH-SY5Y GLuc-SERCaMP (Gaussia luciferase released on ER calcium loss) secretion, thapsigargin, luminescence; series mostly up to 38.4 µM
Description: Assay Provider: Brandon K. Harvey Ph.D.
National Institute on Drug Abuse, National Institutes of Health, Baltimore, MD
Endoplasmic reticulum (ER) dysregulation is associated with human pathologies including neurodegenerative, cardiovascular, muscular, and diabetic conditions. Maintenance of ER calcium is critical for functions of the ER and its depletion can lead to loss of ER resident proteins, in a process termed exodosis. Therapeutic compounds capable of attenuating the redistribution of ER proteins under pathological conditions may slow or stop disease progression. To identify such compounds, we performed a quantitative high-throughput screen (qHTS) using the SERCaMP assay, which monitors secretion of ER resident proteins triggered by calcium depletion.
SERCaMP was initially developed as a reporter of ER calcium homeostasis using a Gaussia luciferase with a modified signal peptide and carboxy-terminus (GLuc-SERCaMP), modifications that confer secretion of the reporter in response to ER calcium depletion (Henderson et al., 2014). The assay was used to screen 9,501 compounds, including a collection of drugs approved by the FDA (US), EMA (EU), NHI (Japan), and HC (Canada) regulatory agencies (Huang et al., 2011). Since the SERCaMP reporter reflects the exodosis phenomenon (Trychta et al., 2018a), compounds identified in the screen have the potential to prevent exodosis by different mechanisms such as stabilizing ER calcium or augmenting ERS retrieval.
1. Henderson, M.J., Wires, E.S., Trychta, K.A., Richie, C.T., and Harvey, B.K. (2014). SERCaMP: a carboxy-terminal protein modification that enables monitoring of ER calcium homeostasis. Mol Biol Cell 25, 2828-2839.
2. Huang, R., Southall, N., Wang, Y., Yasgar, A., Shinn, P., Jadhav, A., Nguyen, D.T., and Austin, C.P. (2011). The NCGC pharmaceutical collection: a comprehensive resource of clinically approved drugs enabling repurposing and chemical genomics. Sci Transl Med 3, 80ps16.
3. Trychta, K.A., Back, S., Henderson, M.J., and Harvey, B.K. (2018a). KDEL Receptors Are Differentially Regulated to Maintain the ER Proteome under Calcium Deficiency. Cell Rep 25, 1829-1840 e1826.
SEQUENCE No. (1, 2, 3, etc.); […] (e.g., Cells, Incubation, Reagent, etc.); VALUE and DESCRIPTION.
1; Reagent; 5 uL; 1000 SH-SY5Y cells per wells
3; Compound; 23 nL; Control inhibitor / compound library
5; Reagent; 100 nM; Thapsigargin
7; Reagent; 1 uL; 0.5x coelenterazine
8; Detection; Luminescence; ViewLux imaging system
NOTES (numbers refer to sequence above)
1; SH-SY5Y human neuroblastoma cells stably expressing GLuc-SERCaMP (SH-SY5Y-GLuc-ASARTDL) cells were seeded in 1,536 well white tissue culture treated plates (Corning, Cat# 7464) in DMEM-high glucose-sodium pyruvate (ThermoFisher Scientific, Cat #10569) supplemented with 10% bovine growth serum (Hyclone), 10 U/ml penicillin (Gibco), 10 ug/ml streptomycin (Gibco), and 20 mM HEPES.
2; Assay plates were incubated for 5 hour at 37C in a humidified incubator containing 5% CO2.
3; qHTS libraries (23 nl, final concentrations of 1.53 uM, 7.67 uM, 38.3 uM) or controls (neutral control: DMSO, positive control: dantrolene) were added using a Kalypsis pin-tool Robotic System equipped with 1536 pinheads.
4; Cells were then incubated for 16 hours at 37C, 5% CO2.
5; Thapsigargin was added at 100 nM to deplete ER calcium stores.
6; Cells were incubated for 4 hour (37 °C, 5% CO2)
7; Gaussia luciferase in the medium was measured by adding 1 ul of 0.5x coelenterazine (final concentration 0.07x) prepared in Gaussia Luciferase Glow Assay Buffer (Pierce), without addition of the Cell Lysis Buffer Reagent.
8; Luminescence was measured using a ViewLux […] CCD imaging system (Perkin Elmer) equipped with clear filters. […] The same controls were also used for the calculation of the Z' factor, a measure of assay quality control, as previously described (Zhang et al., 1999). […]

Structure (SMILES)	outcome
CC(=O)[C@H]1CC[C@H]2[C@@H]3CC[C@H]4C[C@](C)(O)CC[C@]4(C)[C@H]3CC[C@]12C	inactive
Cc1cccc(C)c1NC1=NCCCS1	inactive
C[C@]12CCC(=O)C(O)=C1CC[C@@H]1[C@@H]2CC[C@]2(C)C(=O)CC[C@@H]12	inactive
N[C@@H](Cc1ccc(Oc2cc(I)c(O)c(I)c2)c(I)c1)C(=O)O	inactive
Oc1ccccc1-c1ccccc1	inactive
NCCc1cc(O)c(O)cc1O	inactive
O=C(O)C(=O)c1cn(Cc2ccccc2)c2ccc(-c3ccc(OC(F)(F)F)cc3)cc12	inactive
FC(F)(F)c1cccc(C2=CCN(CCc3ccc4ccccc4c3)CC2)c1	inactive
C#CCOC(C(=O)OCCN(C)C)(c1ccccc1)c1ccccc1	inactive
O=c1[nH]c2ccccc2n1C1CCN(CCCC(c2ccc(F)cc2)c2ccc(F)cc2)CC1	inactive
COC1(CS(=O)c2ccccc2)CCN(CCc2c[nH]c3ccc(F)cc23)CC1 (stereo not given)	inactive
N[C@@H]1C[C@H]1c1ccccc1	inactive
CN1CCN(C(=O)O[C@H]2c3nccnc3C(=O)N2c2ccc(Cl)cn2)CC1	inactive
O=c1oc2ccccc2c(O)c1C(CC(O)c1ccc(-c2ccc(Br)cc2)cc1)c1ccccc1 (stereo not given)	inactive
CC1OC(C)OC(C)O1 (stereo not given)	inactive
COc1ccc(C(=O)c2c(C)n(CCN3CCOCC3)c3ccccc23)cc1	inactive
NP(N)(=O)NC(=O)c1ccc(F)cc1	inactive
CCCC(C)(COC(N)=O)COC(=O)NC(C)C (stereo not given)	inactive
C=CCN1CC[C@]23c4c5ccc(O)c4O[C@H]2C(=O)CC[C@@]3(O)[C@H]1C5	inactive
Cn1c(CCCC(=O)O)nc2cc(N(CCCl)CCCl)ccc21	inactive

Structure (SMILES)	outcome
Cc1ccc(S(=O)(=O)N[C@@H](CCCCN)C(=O)CCl)cc1	inactive
Cc1ccc(-c2nc3ccc(C)cn3c2CC(=O)N(C)C)cc1	inactive
COC[C@H]1OC(=O)c2coc3c2[C@@]1(C)C1=C(C3=O)C2CCC(=O)[C@@]2(C)C[C@H]1OC(C)=O (stereo not given in full)	inactive
COc1ccc(Cc2nccc3cc(OC)c(OC)cc23)cc1OC	inactive
CCCN1CCC[C@@H]2Cc3nc(N)ncc3C[C@H]21	inactive
Cc1ccc2c(c1)C1CN(C)CCC1N2 (stereo not given)	inactive
NCC(CC(=O)O)c1ccc(Cl)cc1 (stereo not given)	inactive
CN(C)CCN(C)CCc1ccc(Cl)c(Cl)c1	inactive
Cc1sc2c(c1C)C(c1ccc(Cl)cc1)=N[C@@H](CC(=O)OC(C)(C)C)c1nnc(C)n1-2	inactive
C=C(C)[C@H]1Cc2c(ccc3c2O[C@@H]2COc4cc(OC)c(OC)cc4[C@@H]2C3=O)O1	inactive
COc1ccccc1N1CCNCC1	inactive
C[C@H]1O[C@@H](O[C@H]2[C@@H](O)C[C@H](O[C@H]3[C@@H](O)C[C@H](O[C@H]4CC[C@@]5(C)[C@H](CC[C@@H]6[C@@H]5CC[C@]5(C)[C@@H](C7=CC(=O)OC7)CC[C@]65O)C4)O[C@@H]3C)O[C@@H]2C)C[C@H](O)[C@@H]1O	inactive
c1ccc(C2CC2)c(OCC2=NCCN2)c1	inactive
C[C@@H]1[C@@H](C(=O)C[C@H]2O[C@@H]3O[C@]4(C)CC[C@@H]5[C@H](C)CC[C@@H]([C@H]2C)[C@@]35OO4)O[C@@H]2O[C@]3(C)CC[C@H]4[C@H](C)CC[C@@H]1[C@@]24OO3	inactive
Cc1cccc(C)c1NC(=O)CN1CCCC1=O	inactive
CNCC(O)c1ccc(O)cc1 (stereo not given)	inactive
CCC1(C2=NCCN2)Cc2ccccc2O1 (stereo not given)	inactive
CC(C)=CCOc1c2occc2cc2ccc(=O)oc12	inactive
CNC(=O)c1ccc(N2C(=S)N(c3ccc(C#N)c(C(F)(F)F)c3)C(=O)C23CCC3)cc1F	inactive
CC[C@@H](CO)NC(=O)[C@@H]1C=C2c3cccc4c3c(cn4C)C[C@H]2N(C)C1	inactive
